# Screening data (PubChem BioAssay)
# AI-2 QS modul – modulates the Vibrio harveyi AI-2 quorum sensing system. Vibrio harveyi JMH597 AI-2 luminescence/OD600 ratio, 9 h; active compounds read low; strain lacks LuxN and CqsS sensors; 0 = neutral-control median. activity change, % at 7.5 µM. hit rate 0.4% among 300,000. AID 2094; in the data active means activity change below about -75%, passing the limit was not always enough; inconclusive means no clear call, values can overlap the other calls;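 further: luminescence divided by OD600 gain over 9 h not by final OD600 alone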
# SUMO Mot1 rescue – SUMOylation pathway inhibition by Mot1-301 growth rescue; AID 2716; hit rate 1% among 320,000; growth rescue, % at 18.8 µM; S. cerevisiae Mot1-301 growth rescue, ATP luminescence, 38.5C; percent above DMSO median, 100 means doubled;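 active means every valid replicate shows activation above 250% relative to neutral control wells; inactive means the rest, any valid replicate at or below 250%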
# HIF act – HIF pathway transcriptional activation; U2OS HRE-luciferase reporter, luminescence; normalized: DMSO 0%, desferrioxamine 100%; activation, % at 7.5 µM (by protocol); hit rate 0.32% among 300,000; AID 1910;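 active means mean activation of at least 10% of the iron chelator positive control signal, with at least half of replicates also reaching 10%; inconclusive means mean and replicate majority disagree about reaching 10%; inactive means mean and most replicates under 10%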
# ALR inh – inhibitors of human sulfhydryl oxidase ALR; P55789; inhibition, % (no concentration beside the values); hit rate 3.8% among 290,000; purified ALR, DTT oxidation, H2O2 HRP-luminol luminescence;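 active means mean replicate inhibition above about 79%, with every replicate also reaching it, limit read from the data; inconclusive means only one of the two criteria met; inactive means mean below limit and not every replicate reaching it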
# Target sequence (P55789 whole entry, looked up): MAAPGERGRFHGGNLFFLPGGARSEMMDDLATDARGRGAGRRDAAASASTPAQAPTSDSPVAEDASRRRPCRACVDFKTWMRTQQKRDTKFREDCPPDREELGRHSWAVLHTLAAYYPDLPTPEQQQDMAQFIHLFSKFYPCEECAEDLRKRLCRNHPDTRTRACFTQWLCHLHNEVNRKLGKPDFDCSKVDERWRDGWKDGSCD
# A number is an active result; n = inactive; u = inconclusive; x = no result given; + = active, no number. Rows were chosen to be rich in hits. Some 4.8% of all compounds tested hit in one or more screens of this group.
SMILES,AI-2 QS modul,SUMO Mot1 rescue,HIF act,ALR inh
S=C(Nc1ccccc1)NC1CCN(Cc2ccccc2)CC1,n,n,n,n
c1ccc(CNc2ncnc3sccc23)cc1,n,n,n,n
O=C(N1CCN=C1SCc1cccnc1)C12CC3CC(CC(C3)C1)C2,n,n,n,99
CC(C)(C)OC(=O)NCC(=O)N1CCC(C(=O)O)CC1,n,n,n,n
COCCNC(=O)C(=O)NCC1OCCN1S(=O)(=O)c1cc(F)ccc1F (stereo unspecified),n,n,17,x
COc1cccc(NC(=O)C(=O)NCCC2CCCCN2S(=O)(=O)c2cccs2)c1 (stereo unspecified),n,n,n,x
COc1cccc(/C=N/NC(=O)CCn2nnc3ccccc32)c1,n,n,n,n
CC(C)CC(=O)Nc1ccc2c3c(cccc13)CC2,n,389,n,n
CCOC(=O)c1csc(NC(=O)CSc2nnnn2CC)n1,n,n,n,99
CCOC(=O)NNc1ccc2nonc2c1[N+](=O)[O-],-91.9,n,n,n
O=C(CN1CCN(S(=O)(=O)c2ccccc2)CC1)Nc1ccnn1C1CCCC1,x,n,x,x
CSCc1ccc(C(=O)NC(C)c2cnn(-c3ccccn3)c2C)o1 (stereo unspecified),n,n,n,90
Oc1ccc(N2CCN(Cc3cc4c(cc3Br)OCCO4)CC2)cc1,n,n,n,92
Brc1ccc(N/N=C(/N=Nc2nn[nH]n2)c2ccccc2)cc1,n,n,84,n
O=C(/C=C/c1cccs1)Nc1sc2c(c1C(=O)O)CCCC2,n,n,n,88
O=C(COc1ccc(Cl)cc1)OCC(=O)N1CCOCC1,x,n,x,n
CCOc1ccc(C(C)=O)cc1Cn1c(=O)oc2ccccc21,n,n,n,n
C[C@@H]1C(=O)O[C@H]2[C@H](O)[C@@]34[C@H]5C[C@@H](C(C)(C)C)[C@]36[C@@H](OC(=O)[C@@H]6O)O[C@@]4(C(=O)O5)[C@@]12O,n,n,n,n
COc1ccc(C(=O)O)cc1S(=O)(=O)N1CCSCC1,n,n,n,n
O=C1OCC(CO)(CO)N=C1NNc1cc(Cl)ccc1Cl,n,n,n,99
O=C(CCNS(=O)(=O)c1ccccc1C(F)(F)F)N1CCN(S(=O)(=O)c2cccc(Cl)c2)CC1,n,n,n,n
O=C(CSc1nc2ccccc2o1)Nc1nc(-c2ccccc2)cs1,n,n,n,99
CC(C)CC(=O)/C(=C/c1ccc(N(C)C)cc1)n1cncn1,n,n,n,n
OCCN1CCN(c2ncnc3sc4c(c23)CCCC4)CC1,n,n,n,n
CC(=O)Nc1ccc(NC(=O)CSc2nnc(-c3ccco3)o2)cc1,n,n,n,n
SMILES,AI-2 QS modul,SUMO Mot1 rescue,HIF act,ALR inh
Cc1ccc(-c2nc(Nc3cccc(O)c3)c3ccccc3n2)cc1,n,n,n,n
CCOC(=O)c1nc(NNC(=O)c2ccc([N+](=O)[O-])cc2)sc1C,n,n,n,99
O=C(NC(=S)Nc1nc2ccccc2s1)c1cccs1,n,n,n,n
COc1ccc(S(=O)(=O)N2CCCCC2)cc1NC(=O)c1ccc(N2CCCC2=O)cc1,x,n,x,n
COc1cccc(N2CCN(C(=O)NC3CCCCC3)CC2)c1,n,n,n,76.9
O=C(CN1C(=O)c2ccccc2S1(=O)=O)c1ccc(O)c(O)c1,n,n,n,u
COC1=CC(=Cc2c(N)n3nc(CC(=O)N4CCCCC4)sc3nc2=O)C=C(OC)C1=O,n,n,n,n
COc1ccc(-c2nc(CS(=O)(=O)CC(=O)NCCc3cc(OC)ccc3OC)c(C)o2)cc1,n,n,n,99
O=C1CC(N2CCN(S(=O)(=O)c3ccccc3F)CC2)C(=O)N1c1ccccc1Cl (stereo unspecified),x,n,x,n
Cc1cc(-c2nc3ccccc3[nH]2)ccc1N,n,n,n,98
CCOc1ccc(CCNC(=O)CCc2nnc3ccc(N4CCCCC4)nn23)cc1OCC,n,n,n,n
COc1ccc(-c2nc(CS(=O)CC(=O)NCc3ccco3)c(C)o2)cc1OC (stereo unspecified),n,n,n,98
CCOc1ccc(Cc2n[nH]c(=S)n2Cc2ccccc2)cc1,n,n,n,95.0
Nn1c(Cc2ccccc2)n[nH]c1=S,n,n,n,94.8
O=C(N/N=C/c1ccncc1)c1cccc(N/N=C/c2ccncc2)c1,n,n,n,96
CCN1C(=O)CC(C(=O)NC)SC1=Nc1cc(Cl)c(O)c(Cl)c1 (stereo unspecified),n,n,n,99
N#C/C(=C\c1ccc(F)c(F)c1)C(=O)NC1CCCCC1,n,n,n,98
